From PubChem BioAssay (NCI)
The panel holds about 83,000 compounds, 20% with a hit somewhere; the sample as a whole holds those more often.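 Note: values are percent growth. 100 is the growth of untreated cells, values between 100 and 0 indicate rising inhibition; between -100 and 0 indicates cell death.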 A number with no mark means an inactive call. The source made the active and inactive calls. The calls were made as follows: active = growth percent below 10; inactive = the rest.

How the values were obtained:
Assay in all cases: NCI-60 one-dose screen, 48 h (100 = growth as untreated, 0 = no growth, -100 = all killed)
Conditions in all cases: 10 µM unless noted
SR leukemia = tested on: SR leukemia
RPMI-8226 leukemia = tested on: RPMI-8226 leukemia
OVCAR-8 ovarian = tested on: OVCAR-8 ovarian
OVCAR-5 ovarian = tested on: OVCAR-5 ovarian
OVCAR-4 ovarian = tested on: OVCAR-4 ovarian
SK-OV-3 ovarian = tested on: SK-OV-3 ovarian
IGROV1 ovarian = tested on: IGROV1 ovarian
OVCAR-3 ovarian = tested on: OVCAR-3 ovarian
HS 578T breast = tested on: HS 578T breast
NCI/ADR-RES ovarian = tested on: NCI/ADR-RES ovarian

| SMILES | growth (SR leukemia) | growth (RPMI-8226 leukemia) | growth (OVCAR-8 ovarian) | growth (OVCAR-5 ovarian) | growth (OVCAR-4 ovarian) | growth (SK-OV-3 ovarian) | growth (IGROV1 ovarian) | growth (OVCAR-3 ovarian) | growth (HS 578T breast) | growth (NCI/ADR-RES ovarian) |
| --- | --- | --- | --- | --- | --- | --- | --- | --- | --- | --- |
| CCN(CC)CCCCCCNc1ccnc2cc(Cl)ccc12 | 28.2% | 130% | 117% | 112% | 75.2% | 98.2% | 124% | 84.6% | 92.4% | 104% |
| O=S(=O)(NCCNc1cc(-c2cn(-c3ccccc3)nc2-c2cccc(O)c2)ccn1)c1ccc(Cl)cc1 | 2.36% (active) | 12.8% | 31% | 63.4% | 38.2% | 53.5% | 44.4% | 43.2% | 21.2% | 29.1% |
| COc1ccc(C2NC(=O)Nc3ccccc32)c(OC)c1 (centres undefined) | 91.7% | 108% | 101% | 112% | 105% | 95.3% | 98.2% | 112% | 94.8% | 99% |
| COC(=O)[C@]12CC[C@@H](C)[C@H](C)[C@@H]1C1=CC(=O)[C@@H]3[C@@]4(C)C[C@@H](O)[C@H](O)[C@@]5(C)COC(=C45)C[C@@]3(C)[C@]1(C)CC2 | 7.5% (active) | 51.2% | 61.4% | 95.9% | 63% | 83.9% | 47.6% | 48.3% | 49.7% | 20.8% |
| [B-][N+](CC)(CC)c1ccccc1 | 74.7% | 108% | 112% | 86.9% | 103% | 109% | 112% | 112% | 120% | 110% |
| O=C(/C(=C(\C(=O)c1ccccc1)c1ccccc1)c1ccccc1)c1ccccc1 | 31.6% | 18.7% | 41.6% | 100% | 55.8% | 82.5% | 69% | 40.8% | 76.6% | 45.4% |
| COC(=O)c1cc(=O)nc(N/N=C/c2ccc(C)cc2)s1 | 94.8% | 89.9% | 105% | 101% | 96.9% | 110% | 105% | 120% | 110% | 106% |
| Cc1ccc2c(c1)c1nc3cc(C)c(C)cc3nc1n2CCN(C)C | 6.5% (active) | 1.96% (active) | 18.4% | 20.5% | 33.1% | 30.9% | 6.96% (active) | 29.7% | 50.1% | 12.8% |
| COc1ccc2c(c1)c(-c1nc(-c3c[nH]c4ncccc34)cs1)cn2CCCN1CCCCC1 | -38% (active) | -33% (active) | 49.1% | 77.4% | 62.6% | 61.7% | 34.4% | 27.8% | 59.7% | 58.7% |
| CCCCCCCC(=O)SCC/C=C/[C@@H]1CC(=O)NCc2cccc(n2)CN(Cc2ccc3ccccc3c2)CC(=O)N[C@@H](C(C)C)C(=O)O1 | 3.23% (active) | 32.6% | 22.7% | 26.2% | 66.3% | 24.5% | 53.2% | 47.3% | 34.9% | 30.8% |
| N=c1c(S(=O)(=O)c2ccccc2)cc2c(=O)n3ccccc3nc2n1C1CCCC1 | 82.4% | 92.9% | 88.3% | 103% | 95.5% | 104% | 97% | 93.9% | 95.6% | 87.4% |
| Cn1c(=O)c2c(nc(Br)n2CC(=O)Nc2ccc(F)cc2)n(C)c1=O | 89.2% | 79.1% | 103% | 103% | 120% | 102% | 107% | 114% | 100% | 102% |
| Fc1ccc(Nc2nnc(-c3ccc(Cl)cc3)o2)cc1 | 90.8% | 99.8% | 86.7% | 98.3% | 94.7% | 77.4% | 90.2% | 110% | 107% | 99% |
| O=c1[nH]c2c3ccncc3cc(-c3cccc(Cl)c3)c2c2cnccc12 | 14.3% | 27.1% | 40.2% | 67.9% | -8.25% (active) | 51.9% | 70.9% | -22.8% (active) | 5.48% (active) | 50.3% |
| COc1cc2c3c(c4c5ccccc5[nH]c4c2c(OC)c1OC)C(=O)N(O)C3=O | 14.3% | 31.6% | 36.8% | 112% | 56.6% | 48.8% | 9.03% (active) | 49.5% | 67.4% | 43.8% |
| COc1ccc(-c2n[nH]nc2-c2cc3ccccc3s2)cc1O | 18.6% | 21.1% | 27.7% | 38.2% | 52.4% | 15.5% | 49% | 16.1% | 18.3% | 13.5% |
| CC(=O)OCCCCCCn1c2ccccc2c2c3c(c4c5ccccc5n(C)c4c21)C(=O)N(O)C3=O | 17.1% | 31.2% | 66.3% | 98.6% | 70.5% | 86.9% | 49.6% | 77.2% | 124% | 52.1% |
| COc1ccc2[nH]c(-c3ccc(Cl)cc3)cc(=O)c2c1 | 100% | 96.3% | 103% | 97.7% | 98.5% | 99.6% | 102% | 106% | 99.7% | 102% |
| COc1cc2nc(Cl)nc(Nc3cccc(C(=O)/C=C/c4ccc(Br)cc4)c3)c2cc1OC | 14.7% | -2.21% (active) | 84.7% | 102% | 93% | 96.7% | 86.8% | 88.6% | 98.4% | 92.2% |
| COc1ccc(-c2nc3c(c(C)nn3-c3ccc(F)cc3)c(=O)[nH]2)cc1 | 15.9% | 89.8% | 60.7% | 85.9% | -39.3% (active) | 31.5% | 53.8% | 55% | 63.4% | 63.9% |
| CC(=O)O[C@H]1CC[C@]2(C)[C@H]3CC=C4[C@@H]5[C@H](C)[C@@H](C)CC[C@]5(C(=O)NCCNCCNCCN)CC[C@@]4(C)[C@]3(C)CC[C@H]2C1(C)C | -5.48% (active) | 42.3% | 96% | 96.1% | 95.2% | 106% | 57% | 89.8% | 95.4% | 89.8% |
| CC1=NN(c2ccc(S(=O)(=O)O)cc2Cl)C(=O)C1 | 113% | 104% | 99.9% | 94.3% | 102% | 105% | 105% | 158% | 131% | 98.9% |
| COc1cc(-c2c(C#N)c(-c3cccs3)nc3c2c(-c2ccccc2)nn3-c2ccccc2)ccc1O | 60.5% | 94.3% | 84.2% | 95.4% | 83.5% | 82.7% | 91.3% | 101% | 78.6% | 88.9% |
| COC(c1ccccc1)(c1ccccc1)c1ccccc1 | 114% | 171% | 98.8% | 113% | 99.3% | 107% | 123% | 108% | 103% | 108% |
| OCCNc1nc(Nc2ccc(Cl)c(Cl)c2)nc2ccccc12 | 3.46% (active) | 30.7% | 37.5% | 78.3% | 44.8% | 62.8% | 39.1% | 48.2% | 53.3% | – |
| COc1cc(/C=N/Nc2ncnc3c2c(C)nn3-c2ccc(F)cc2)ccc1O | 77% | 92.5% | 96.4% | 131% | 90.3% | 99.2% | 79.5% | 75.8% | 99.1% | 95.7% |
